TGFb SMAD3 inh: TGF-b pathway inhibition; HepG2 CAGA-GFP TGF-b/SMAD3 reporter, GFP fluorescence, 18 h; TGF-beta stimulated, 500 pg/mL final; Potency, µM (highest dose often 46.1 µM), usual class: inhibitors; 410,000 compounds, 1.2% hits; also: nearly all actives have a fitted effect of over 65% in size
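Inhibition of TGF-beta-driven CAGA-GFP reporter expression in HEPG2 cells is measured by cellular GFP fluorescence after 18 h stimulation with 500 pg/mL recombinant TGF-beta in 1% FBS medium at 37 degrees C.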
IL-1B inflam inh: blocks inflammasome-driven IL-1 beta release | THP-1 LPS/ATP IL-1B secretion, AlphaLISA, 16 h; stronger effect = lower value | activity change, % at 57.5 µM | 360,000 compounds, 4.7% hits; in the data active = activity change below about -50%; inconclusive = mostly about -30% to -49%
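Secreted IL-1B measured by AlphaLISA bead assay after 16 h compound exposure of THP-1 cells; compounds (final up to 57.5 uM) added 1 h before LPS (250 ng/mL) and ATP (1.25 mM) stimulation; lower signal means less secretion.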
TDP1 cell noCPT: qHTS for Inhibitors of human tyrosyl-DNA phosphodiesterase 1 (TDP1): qHTS in cells in absence of CPT | DT40 Tdp1-/- hTDP1 cells, no CPT, ATP luminescence, 48 h | Potency, µM (doses to about 46.2 µM), actives largely listed as inhibitors | 420,000 compounds, 15% hits | AID 686978, 2013; also: nearly all actives have a fitted effect of over 55% in size
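Luminescent ATP content (CellTiter-Glo) served as the growth readout. Knockout chicken DT40 cells expressing human TDP1 were exposed to compounds without camptothecin for a minimum 48 hr at 37 °C.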
HepG2 viability: counter-screen for TGF-b inhibitors: cytotoxicity in HepG2 cells. HepG2 CAGA-GFP viability, ATP luminescence, 18 h. Potency, µM (highest dose often 46.1 µM), usual class: cytotoxic. 410,000 compounds, 0.76% hits
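CellTiter-Glo luminescence gave cytotoxicity after 18 hours at 37 degrees C. The cells were HepG2 CAGA-GFP in 1% FBS DMEM, stimulated with 500 pg/mL TGF-beta after compound addition. %Activity was normalised to no-cell wells (complete cell-killing) and DMSO (no toxicity), and curves were fitted and classified.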
ASM inhibitor: inhibitors of human secretory acid sphingomyelinase; P17405; placental ASM, HMU-PC fluorogenic substrate, 60 min; Potency, µM (titrated, usually from 57.5 µM), most hits filed as inhibitors; 340,000 compounds, 0.006% hits
Target sequence (P17405 47-631 limits assumed): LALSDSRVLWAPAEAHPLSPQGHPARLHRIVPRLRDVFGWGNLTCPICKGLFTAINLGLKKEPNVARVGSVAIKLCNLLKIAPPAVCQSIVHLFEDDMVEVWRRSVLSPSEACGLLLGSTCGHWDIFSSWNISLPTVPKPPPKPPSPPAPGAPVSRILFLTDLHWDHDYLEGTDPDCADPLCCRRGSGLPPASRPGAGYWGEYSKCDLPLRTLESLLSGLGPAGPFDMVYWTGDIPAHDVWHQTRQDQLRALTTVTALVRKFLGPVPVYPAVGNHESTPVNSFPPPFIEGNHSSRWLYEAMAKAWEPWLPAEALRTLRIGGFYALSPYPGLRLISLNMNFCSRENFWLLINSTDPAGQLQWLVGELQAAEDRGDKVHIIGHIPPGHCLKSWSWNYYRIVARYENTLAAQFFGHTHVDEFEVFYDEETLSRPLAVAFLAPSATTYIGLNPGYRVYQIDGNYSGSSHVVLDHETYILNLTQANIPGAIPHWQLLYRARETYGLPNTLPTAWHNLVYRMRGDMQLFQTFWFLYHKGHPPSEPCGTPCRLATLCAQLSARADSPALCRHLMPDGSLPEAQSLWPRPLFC
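qHTS format. ASM enzyme prepared from human placenta hydrolyses the fluorogenic substrate HMU-PC0 (9 uM final) over 60 min at 37 °C after a 10 min compound preincubation.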
DT40 TDP1 CPT: growth inhibition of DT40 Tdp1-/-;hTDP1 cells with camptothecin (screen for TDP1 inhibitors) | chicken DT40 Tdp1-/-;hTDP1 cells + 20 nM CPT, ATP luminescence, 48 h | Potency, µM (doses to about 46.2 µM), most hits filed as inhibitors | 420,000 compounds, 12% hits | AID 686979; also: nearly all actives have a fitted effect of over 55% in size
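Cell growth measured by CellTiter-Glo luminescence after a minimum 48 h, 37 C compound exposure with 20 nM CPT in Tdp1-knockout DT40 cells stably expressing hTDP1, seeded 400/well; qHTS titration format.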
Hits are given with their value; – = inactive; ? = inconclusive; · = not tested or not shown; [ ] = remark or other dose. Compounds with a hit are over-represented: about 19% of the library has one in this group of screens. Unless noted, calls follow the shape of the dose curve; as a rule, active = well fitted curve in the direction sought with a large enough effect; inconclusive = small, poorly fitted or top-dose-only effect, or another doubt; inactive = no such curve, though single readings can be large; an effect the other way counts as inactive or inconclusive.

SMILES	TGFb SMAD3 inh	IL-1B inflam inh	TDP1 cell noCPT	HepG2 viability	ASM inhibitor	DT40 TDP1 CPT
Cn1nc(-c2ccc(N3CCCCC3)c(NC(=O)c3ccco3)c2)c2ccccc2c1=O	–	–	16.4µM	–	–	20.6µM
COc1ccc(CN2CC(=O)N(c3ccc(C)cc3)C2=S)cc1OC	–	–	?	–	–	–
N=C(N)SCc1nc2ccccn2c1Br	–	-98	?	–	–	?
Cc1nnc(NC(=O)c2ccc(S(=O)(=O)N3CCCCCC3)cc2)o1	–	–	?	–	–	–
Cc1nnc(NC(=O)CSc2nccn2Cc2ccc(F)cc2)s1	–	–	?	–	–	?
CCCCCCCCN1C(=O)[C@H](CC(=O)NCCCN2CCCC2=O)C[C@@]2(C(=O)OCC)CCCC=C12	·	–	?	·	·	?
Cc1ccc(CNC(=O)COC(=O)c2ccc(Cl)c(N)c2)cc1	–	–	–	–	–	23µM
COc1cc(=O)[nH]c(SCC(=O)Nc2nc3c(s2)CCCC3)n1	?	–	?	–	–	23µM
COc1ccc(-n2sc3ccc(F)cc3c2=O)cc1	?	-106	2.6µM	–	–	2.6µM
COCCNC(=O)C1CCCN(C(=O)c2ccc(C(F)(F)F)nc2C)CC1 (stereo not drawn)	–	–	–	–	·	–
O=C(c1ccccc1)c1ccc(OCCO)cc1	–	–	–	–	–	–
O=C(NCCNc1ccc(Cl)cc1[N+](=O)[O-])c1ccccc1F	?	–	20.6µM	–	–	–
CC(/C=C/c1ccccc1)=N/NC(=O)c1cc([N+](=O)[O-])cc([N+](=O)[O-])c1	–	–	5.2µM	–	–	5.2µM
CCC1CCCCN1S(=O)(=O)c1ccc(C(=O)Nc2nnc(-c3cccs3)o2)cc1 (stereo not drawn)	?	–	6.3µM	–	–	6.3µM
COCCC(=O)N1CCC(Oc2ccc(C(=O)NCc3ncc(C)[nH]3)cc2)CC1	–	–	–	–	–	–
CC(=O)c1ccc(-c2cc(F)cc3c2OC(CNC(=O)c2ccc[n+]([O-])c2)C3)s1 (stereo not drawn)	·	·	–	·	·	–
CC(C)(C)NC(=O)C1c2ccccc2OCC(=O)N1CCc1ccccc1 (stereo not drawn)	·	–	–	·	·	–
CN(C)S(=O)(=O)N(CC(=O)NCCSCc1cccc(Cl)c1)c1ccccc1	?	·	23.1µM	–	·	?
C=CCn1cc(/C=C/c2cc[n+](C)cc2)c2ccccc21	–	–	0.58µM	–	–	0.73µM
Cc1cc([N+](=O)[O-])ccc1NC(=O)/C=C/c1cccs1	–	?	?	–	–	–
Cc1cccc(-n2c(SCC(=O)O)nc3sc4c(c3c2=O)CCC4)c1	–	–	–	–	–	–
COc1cc(/C=C2\SC(=Nc3ccccc3)N(Cc3ccco3)C2=O)ccc1OC(C)C(=O)O (stereo not drawn)	–	–	–	–	–	–
COc1ccc(S(=O)(=O)N2CCN(c3nc(-c4cccs4)nc4ccccc34)CC2)cc1	?	·	?	–	·	?
Cn1cccc1Cc1nnc(SCC(=O)Nc2cccc(F)c2)n1CCc1ccccc1	–	–	?	–	–	23µM
Cc1ccc2[nH]c(CSc3nnc(NC(=O)COc4ccccc4C)s3)cc(=O)c2c1	–	·	?	–	·	?
SMILES	TGFb SMAD3 inh	IL-1B inflam inh	TDP1 cell noCPT	HepG2 viability	ASM inhibitor	DT40 TDP1 CPT
COc1ccc(NC(=O)C2=C(C)Nc3ncnn3C2c2cccn2C)cc1 (stereo not drawn)	–	·	–	–	·	–
CCOC(=O)/C=C/C(=O)OCC(=O)Nc1ccc(C)cc1	–	–	?	–	–	–
O=C(NNc1ccc([N+](=O)[O-])cc1[N+](=O)[O-])c1ccco1	?	-62	21µM	–	–	15µM
COc1ccc(-c2c[n+]3c(n2-c2ccccc2)SCC3)cc1OC	–	–	?	–	–	–
Cc1ccccc1N(C(=O)c1cccs1)c1nc2ccccc2s1	–	–	18µM	–	–	23µM
COc1ccc(S(=O)(=O)N(C)C)cc1NCC(=O)Nc1ccc(Br)c(C)c1	–	–	18.4µM	–	–	?
CCOC(=O)N1CCN(C(=O)CCN2C(=O)/C(=C\c3ccccc3OC)SC2=S)CC1	–	–	23µM	–	–	23µM
Cc1ccc(C(=O)NCc2ccco2)cc1S(=O)(=O)N1CCCCC1	–	–	–	–	–	–
CC1=C(c2ccc(Cl)cc2)S(=O)(=O)N=C1N1CCN(c2cccc(C)c2)C(C)C1 (stereo not drawn)	–	·	5.2µM	–	·	5.2µM
CCOC(=O)c1ccc(S(=O)(=O)N2CCN(c3nc(-c4cccs4)nc4ccccc34)CC2)cc1	–	·	–	–	·	–
Cc1nn(C)c(C)c1S(=O)(=O)N(CC(=O)NCCCN1CCC(C)CC1)c1ccc(C(C)C)cc1	–	–	–	–	–	–
CCCCNS(=O)(=O)c1ccc(S(=O)(=O)NCc2ccncc2)cc1	–	?	7.3µM	–	–	4.1µM
CC1CCCC(NC(=O)C2CCC(CNc3c(N4CCCCC4)c(=O)c3=O)CC2)C1C (stereo not drawn)	–	–	–	–	–	–
CC(NC(=O)c1ccc(Nc2nc3ccccc3n3nnnc23)cc1)c1ccccc1 (stereo not drawn)	–	·	7.3µM	–	·	13µM
O=C(NCc1cccnc1)c1cnn(-c2ncc3c(n2)-c2ccccc2CCC3)c1C1CC1	·	·	?	·	·	–[9.04 µM]
COc1ccc(OCCN(C)CC(=O)Nc2c(C)cccc2C)cc1	–	–	23µM	–	–	?
Cc1c(Cl)cccc1NC(=O)C1CCN(c2nc3ccccc3[nH]2)CC1	–	·	?	–	·	?
Cc1cc(=O)oc2cc(OCC(=O)N3CCCC(C)C3)ccc12 (stereo not drawn)	–	–	–	–	–	–
N#Cc1c(-c2ccc(F)cc2)cc(-c2cccnc2)nc1N	–	–	–	–	–	–
CCc1nnc(SCC(=O)N2CCCC(N3CCN(c4ccccc4C)CC3)C2)o1 (stereo not drawn)	–	–	?	–	·	?
C#CCN(C[C@@H]1[C@@H](OC(=O)NCc2ccccc2F)[C@@H](OC(=O)NCc2ccccc2F)Cn2c(=O)ccc(=O)n21)S(=O)(=O)c1ccc(C)cc1	11.2µM	-111.3	2.59µM	12.6µM	·	4.11µM

Screening results deposited in PubChem BioAssay by National Center for Advancing Translational Sciences (NCATS).
